Unmarked numbers belong to inactive results.
Tested on: Vero E6 infected with SARS-CoV-2
Assay: inhibition of SARS-CoV-2 cytopathic effect; higher = more antiviral protection, active = above 15
Settings: 48 h

## CC/C(=C(\c1ccc(O)cc1)c1ccc(OCCN(C)C)cc1)c1ccccc1 [afimoxifene]
1 nM
  inhibition of SARS-CoV-2 cytopathic effect: -2.83%
8.33 nM
  inhibition of SARS-CoV-2 cytopathic effect: 1.16%
100 nM
  inhibition of SARS-CoV-2 cytopathic effect: 3.76%
833.33 nM
  inhibition of SARS-CoV-2 cytopathic effect: -0.54%
10000 nM
  inhibition of SARS-CoV-2 cytopathic effect: 40% (active)

## O=C(O)COc1ccc(/C=C2\SC(=O)NC2=O)cc1
1 nM
  inhibition of SARS-CoV-2 cytopathic effect: 0.12%
8.33 nM
  inhibition of SARS-CoV-2 cytopathic effect: 0.67%
100 nM
  inhibition of SARS-CoV-2 cytopathic effect: 5.3%
833.33 nM
  inhibition of SARS-CoV-2 cytopathic effect: 4.16%
10000 nM
  inhibition of SARS-CoV-2 cytopathic effect: -0.64%

## CCCCCCCCCCCCCCCC[N+](C)(C)Cc1ccccc1 [benzyldimethylhexadecylammonium]
1 nM
  inhibition of SARS-CoV-2 cytopathic effect: 2.1%
8.33 nM
  inhibition of SARS-CoV-2 cytopathic effect: 0.11%
100 nM
  inhibition of SARS-CoV-2 cytopathic effect: -1.57%
833.33 nM
  inhibition of SARS-CoV-2 cytopathic effect: -0.97%
10000 nM
  inhibition of SARS-CoV-2 cytopathic effect: -13.2%

## CN(CCc1ccc(Cl)c(Cl)c1)CCN1CCCC1
1 nM
  inhibition of SARS-CoV-2 cytopathic effect: -1.5%
8.33 nM
  inhibition of SARS-CoV-2 cytopathic effect: -0.54%
100 nM
  inhibition of SARS-CoV-2 cytopathic effect: 2%
833.33 nM
  inhibition of SARS-CoV-2 cytopathic effect: 3.84%
10000 nM
  inhibition of SARS-CoV-2 cytopathic effect: -1.25%

## C(#CCN1CCCC1)CN1CCCC1 [tremorine]
1 nM
  inhibition of SARS-CoV-2 cytopathic effect: 8.56%
8.33 nM
  inhibition of SARS-CoV-2 cytopathic effect: 4.46%
100 nM
  inhibition of SARS-CoV-2 cytopathic effect: -2.04%
833.33 nM
  inhibition of SARS-CoV-2 cytopathic effect: -3.53%
10000 nM
  inhibition of SARS-CoV-2 cytopathic effect: -1.73%

## CCn1c(-c2nonc2N)nc2cnc(Oc3cccc(NC(=O)c4ccc(OCCN5CCOCC5)cc4)c3)cc21
1 nM
  inhibition of SARS-CoV-2 cytopathic effect: 3.5%
8.33 nM
  inhibition of SARS-CoV-2 cytopathic effect: 0.11%
100 nM
  inhibition of SARS-CoV-2 cytopathic effect: -2.86%
833.33 nM
  inhibition of SARS-CoV-2 cytopathic effect: -4.75%
10000 nM
  inhibition of SARS-CoV-2 cytopathic effect: -5.7%

## Nc1nccc(-c2ccc3noc(-c4ccc(Cl)cc4)c3c2)n1 [PIM-1-Inhibitor-2]
1 nM
  inhibition of SARS-CoV-2 cytopathic effect: 0.72%
8.33 nM
  inhibition of SARS-CoV-2 cytopathic effect: -0.19%
100 nM
  inhibition of SARS-CoV-2 cytopathic effect: 3.66%
833.33 nM
  inhibition of SARS-CoV-2 cytopathic effect: 0.83%
10000 nM
  inhibition of SARS-CoV-2 cytopathic effect: 0.56%

## CC(C)(C)NCC(O)COc1cc(Cl)ccc1Cl (stereo not given) [cloranolol]
1 nM
  inhibition of SARS-CoV-2 cytopathic effect: -3.31%
8.33 nM
  inhibition of SARS-CoV-2 cytopathic effect: -3.27%
100 nM
  inhibition of SARS-CoV-2 cytopathic effect: -3.87%
833.33 nM
  inhibition of SARS-CoV-2 cytopathic effect: -3.29%
10000 nM
  inhibition of SARS-CoV-2 cytopathic effect: -8.51%

## CN(C)[C@@H]1C(O)=C(C(N)=O)C(=O)[C@@]2(O)C(O)=C3C(=O)c4c(O)cccc4[C@@](C)(O)[C@H]3C[C@@H]12 [tetracycline]
1 nM
  inhibition of SARS-CoV-2 cytopathic effect: 1.65%
8.33 nM
  inhibition of SARS-CoV-2 cytopathic effect: 1.27%
100 nM
  inhibition of SARS-CoV-2 cytopathic effect: -0.37%
833.33 nM
  inhibition of SARS-CoV-2 cytopathic effect: -0.82%
10000 nM
  inhibition of SARS-CoV-2 cytopathic effect: 1.35%

From the supplement of paper PMC13380429
